The sample as a whole holds a higher share of hits than the screen did.
Dicer inh = human Dicer pre-microRNA cleavage inhibition; Q9UPY3; actives 6% (n = 47,000); cat-ELCCA pre-miR-21 Dicer processing, chemiluminescence; hits give high values; z-score at 25 µM; in the data active means z-score above about 3, passing the limit was not always enough;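 further: plate controls were vehicle for no effect and no enzyme for full effect; higher signal means more uncleaved substrate so more Dicer inhibition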
Target sequence (Q9UPY3 whole entry, looked up): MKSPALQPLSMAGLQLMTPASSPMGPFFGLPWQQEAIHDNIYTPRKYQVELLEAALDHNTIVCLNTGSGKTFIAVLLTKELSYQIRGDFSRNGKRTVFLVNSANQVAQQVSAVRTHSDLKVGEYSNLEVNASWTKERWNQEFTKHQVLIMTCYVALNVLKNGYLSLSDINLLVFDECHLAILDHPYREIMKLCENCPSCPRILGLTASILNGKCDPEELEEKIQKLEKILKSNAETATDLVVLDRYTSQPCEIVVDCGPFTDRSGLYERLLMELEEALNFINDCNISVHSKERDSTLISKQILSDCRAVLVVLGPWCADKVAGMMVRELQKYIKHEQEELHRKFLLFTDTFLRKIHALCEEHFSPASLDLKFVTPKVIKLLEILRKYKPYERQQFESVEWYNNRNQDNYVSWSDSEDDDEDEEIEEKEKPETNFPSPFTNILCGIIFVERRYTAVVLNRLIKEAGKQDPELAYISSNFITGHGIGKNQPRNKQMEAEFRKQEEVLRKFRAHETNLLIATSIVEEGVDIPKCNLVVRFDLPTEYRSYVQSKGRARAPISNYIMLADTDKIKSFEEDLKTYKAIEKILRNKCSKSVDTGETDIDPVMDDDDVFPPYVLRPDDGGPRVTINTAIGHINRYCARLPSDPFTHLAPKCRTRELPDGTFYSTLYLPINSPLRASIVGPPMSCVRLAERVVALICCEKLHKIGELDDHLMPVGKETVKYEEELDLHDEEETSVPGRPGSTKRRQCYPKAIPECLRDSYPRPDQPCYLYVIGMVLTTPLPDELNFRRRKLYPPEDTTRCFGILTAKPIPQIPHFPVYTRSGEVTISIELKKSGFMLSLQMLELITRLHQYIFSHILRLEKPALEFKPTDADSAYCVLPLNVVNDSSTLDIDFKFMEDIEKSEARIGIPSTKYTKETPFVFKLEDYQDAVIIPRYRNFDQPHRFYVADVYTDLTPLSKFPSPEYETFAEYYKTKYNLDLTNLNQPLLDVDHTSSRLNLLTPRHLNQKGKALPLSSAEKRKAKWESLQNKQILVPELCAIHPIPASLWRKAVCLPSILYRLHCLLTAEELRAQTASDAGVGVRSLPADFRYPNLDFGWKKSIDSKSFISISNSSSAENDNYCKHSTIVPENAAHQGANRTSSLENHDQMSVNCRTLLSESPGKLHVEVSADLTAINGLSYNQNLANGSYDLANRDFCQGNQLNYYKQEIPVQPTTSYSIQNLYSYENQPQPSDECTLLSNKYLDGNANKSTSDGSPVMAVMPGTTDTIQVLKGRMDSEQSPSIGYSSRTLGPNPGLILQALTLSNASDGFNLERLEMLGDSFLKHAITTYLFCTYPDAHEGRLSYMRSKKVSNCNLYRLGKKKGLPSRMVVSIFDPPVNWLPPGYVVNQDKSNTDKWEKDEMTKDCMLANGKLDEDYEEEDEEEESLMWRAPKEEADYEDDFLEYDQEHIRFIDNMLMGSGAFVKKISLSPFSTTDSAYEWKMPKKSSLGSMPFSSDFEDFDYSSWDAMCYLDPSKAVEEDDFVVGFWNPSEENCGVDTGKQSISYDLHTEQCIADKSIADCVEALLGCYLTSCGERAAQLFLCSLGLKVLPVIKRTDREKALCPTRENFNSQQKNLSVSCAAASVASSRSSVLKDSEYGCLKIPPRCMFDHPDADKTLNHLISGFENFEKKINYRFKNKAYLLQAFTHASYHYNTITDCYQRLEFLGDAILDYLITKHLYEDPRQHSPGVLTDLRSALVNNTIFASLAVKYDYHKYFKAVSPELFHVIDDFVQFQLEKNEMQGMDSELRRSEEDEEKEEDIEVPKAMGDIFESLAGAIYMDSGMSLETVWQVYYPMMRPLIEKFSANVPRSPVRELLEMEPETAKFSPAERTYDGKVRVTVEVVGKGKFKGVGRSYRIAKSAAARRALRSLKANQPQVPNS
Starred values were filed as active, the others as inactive.

SMILES	Dicer inh
CC(C)C(NC(=O)c1nccnc1C(=O)O)C(=O)O (centres undefined)	-4.14
O=C1CN(C(=O)c2ccccc2)C(=O)CN1C(=O)c1ccccc1	0.91
O=C1CCSC2=C1CS(=O)(=O)c1ccc(Cl)cc12	0.3
CCCCCSc1nnc2c(n1)OC(C)=Nc1ccccc1-2	0.64
Cc1ccc2ccc(C(Nc3ccccn3)c3ccc(F)cc3)c(O)c2n1 (centres undefined)	5.62
C=C(C)Cn1c(C2CC(=O)N(c3ccc(OCC)cc3)C2)nc2ccccc21 (centres undefined)	2.23
COc1cc(CCC(C)NC(=O)c2ccc(Cl)cc2)ccc1OC(=O)c1ccc(Cl)cc1 (centres undefined)	-0.99
O=S(=O)(c1ccc(NC(=S)N/N=C/c2ccccc2)cc1)N1CCCCC1	2.29
CCOc1cc(C2c3c(oc4ccc(F)cc4c3=O)C(=O)N2Cc2ccc(C)cc2)ccc1O (centres undefined)	1.74
CSc1ccccc1NC1=NS(=O)(=O)c2ccccc21	-0.02
CCCCCCc1c(O)nc(SCCN(C)C)[nH]c1=O	0.69
CCOC(=O)C1=C(C(=O)OCC)SC(=C2C(=S)C(C)(C)Nc3cc(C)ccc32)S1	0.28
Cc1cccc(NC(=O)c2ccc(Cl)cc2)n1	3.08*
O=C(NC(=O)c1c(F)cccc1Cl)NN(Cc1c(F)cccc1Cl)c1ccccc1	-0.89
COc1ccc(-c2cc3ncc(C(=O)c4cc(C)ccc4O)cn3n2)cc1	-0.28
COc1cccc(OC)c1C(C)(O)C(OC)OC (centres undefined)	1.99
C=CCn1c(NCc2ccccc2OC)nc2ccccc21	-0.63
CC1CCCN(S(=O)(=O)c2ccc(N3CCOCC3)nc2)C1 (centres undefined)	-1.06
S=C1N2CCN=C2SC2=NCCN12	0.82
COc1c(Cl)cccc1-c1cn2ccc(C)cc2n1	5.87*
COc1ccc2c(c1)CCc1sc(NC(=O)c3cc(C)on3)nc1-2	0.98
Cn1nc(-c2ccc(Cl)cc2)cc1NC(=O)c1ccccc1C(=O)O	2.57
CSc1cc(C(C)(C)C)nn1S(=O)(=O)c1ccc(F)cc1F	-1.18
CC(C)CCNc1nc2c(c(=O)[nH]c(=O)n2C)n1CCO	1.35
CC12c3ccccc3C(c3ccccc31)C1C(=O)N(c3ccccc3)C(=O)C12 (centres undefined)	0.7
SMILES	Dicer inh
O=S(=O)(Nc1ccc(F)cc1)c1cc(Cl)c(Cl)cc1Cl	-0.49
Cc1ccc(C2=NN3C(C2)c2cc(Br)ccc2OC3c2ccncc2)s1 (centres undefined)	4.32*
CC(C)Oc1c(N2CCOCC2)c(=O)c1=O	5.3*
O=C(Nc1nc2n(n1)C(c1ccc(F)cc1)C=C(c1ccc(Cl)cc1)N2)c1cccs1 (centres undefined)	17.1*
CCCC(=O)N(c1ccc2oc(=O)sc2c1)S(=O)(=O)c1ccc(OC)c(OC)c1	4.23*
COc1ccc2nc(C)cc(Cl)c2c1	2.67
Cc1cc2n(n1)C(c1ccc(O)cc1O)Nc1ccccc1-2 (centres undefined)	1.18
COc1ccc(-c2nc3n(n2)C(c2ccc(Cl)cc2)C2=C(CCCC2=O)N3)cc1 (centres undefined)	0.44
O=[N+]([O-])c1ccc(N/N=C/c2ccc(Cl)cc2)nc1	1.63
CSc1nnc2c(n1)OC(/C=C/c1ccccc1)Nc1ccccc1-2 (centres undefined)	7.79
O=c1c(Cc2ccccc2)c(O)c2cccc3c4ccccc4n1c23	-1.49
CCN(C(=S)Nc1ccc(C)cc1)c1ccccc1	1.64
COc1ccc(OC)c(N2C(=O)c3cccc4cccc(c34)C2=O)c1	5.7*
CC(=O)C(C=Nc1ccc(Cl)cc1Cl)C(C)=O	-0.48
Clc1ccc2c(c1)CN(Cc1ccccc1)CO2	3.34*
O=C1SC(Nc2cccc(Br)c2)C(=O)N1c1ccccc1 (centres undefined)	57.5
Cc1ccc(-c2cnc(NCc3ccc(Cl)cc3)n2C)cc1	3.17*
O=C1CC(/C=C/c2ccccc2)Cc2nc(N3CCN(Cc4ccc5c(c4)OCO5)CC3)ncc21 (centres undefined)	4.6*
FC(F)(F)C1=CC(c2ccc(Br)cc2)=NCCN1	3.57*
CCOC(=O)C1=C(Nc2ccc(OC(=O)Nc3ccccc3)cc2)C(=O)N(C(C)(C)C)C1	1.38
C=CCc1c(C)nc(SC)nc1Nc1ccc(C)cc1	5.74*
CCOC(=O)Cn1cc(C(=O)C2CC2)c2ccccc21	1.79
N/C(=N\OC(=O)CCn1cccc(C(F)(F)F)c1=O)c1ccccc1	0.61
Cc1ccc(S(=O)(=O)NC(C)c2ccccc2)cc1-c1nnc2c3ccccc3c(C)nn12 (centres undefined)	0.34
COc1cccc(-n2c(/C=C/c3cn(C)c4ccccc34)nc3ccccc3c2=O)c1	6.76
SMILES	Dicer inh
C=CCN1C(=O)/C(=C\c2ccc(OCc3ccccc3)cc2)N=C1c1ccccc1	0.88
CN(C)CCCN1C(=O)C(=O)/C(=C(/O)c2ccccc2)C1c1ccncc1 (centres undefined)	2.82
COc1ccc(S(=O)(=O)NCCSc2nnnn2-c2ccccc2)cc1OC	1.75
COC(=O)C/C(=N/NC(=O)c1cc([N+](=O)[O-])ccc1N)C(=O)OC	0.65
O=C1C(Oc2ccccc2)C(c2ccc3c(c2)OCO3)N1Cc1ccc2c(c1)OCO2 (centres undefined)	0.72
COC(=O)CSc1ncnc2cc(OC)c(OC)cc12	-1.49
Cc1cc(NC(=O)NNc2ccccc2)no1	-0.63
CC(=O)OCC1OC(n2ccc(=O)[nH]c2=O)CC1OC(C)=O (centres undefined)	-0.08
CCc1ccc(Cc2cn3cc(-c4ccccc4)nc3s2)cc1	-0.59
S=C(NCc1csc2ccccc12)NCC1CC1	4.01*
Nc1ccc2oc(-c3ccc(-c4nc5cc(N)ccc5o4)cc3)nc2c1	1.09
COc1cccc2sc(NS(=O)(=O)CS(=O)(=O)Nc3nc4c(OC)cccc4s3)nc12	0.24
Cc1ccc(C(=O)N2CCN(c3ncnc4cc(-c5ccc(C(C)(C)C)cc5)sc34)CC2)cc1	0
Cc1ccc(C(=O)Cn2c(C)[n+](C)c3ccccc32)cc1	-0.17
COCCCN1C(=O)C(=O)/C(=C(\O)c2ccc(OC)cc2)C12C(=O)N(C)c1ccccc12 (centres undefined)	2.6
COc1cccc(N2CCc3c(C)nc4ccc(Cl)cc4c32)c1	1.63
O=C(CCSc1nnc(NC2=NS(=O)(=O)c3ccccc32)s1)Nc1ccccc1	3.18*
CCc1ccccc1NNC(=O)CCc1ccccc1	-0.71
CCOC(=O)/C(C#N)=C/N=C(N/N=C(\C)c1ccc(Cl)c(Cl)c1)SC	-0.18
Cc1cc(C)cc(Sc2c([N+](=O)[O-])ncn2C)c1	-5.62
CCOCCOC(=O)C1=C(C)NC2=C(C(=O)CC(c3cccs3)C2)C1c1ccc2c(c1)OCO2 (centres undefined)	2.02
